Measurements as given in PubChem BioAssay (NCATS).
Records with an inconclusive call do not appear. Active and inactive are the calls of the source. Calls follow the shape of the dose curve; as a rule, active = well fitted curve in the direction sought with a large enough effect; inconclusive = small, poorly fitted or top-dose-only effect, or another doubt; inactive = no such curve, though single readings can be large; an effect the other way counts as inactive or inconclusive.

Experiments:
[1] = Cellular Toxicity (caspase-3) NIH 3T3 (AID 666);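 also: caspase signal read after 16 h compound exposure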
Outline: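 Mouse NIH 3T3 fibroblasts (1000 cells/well) were treated with compound for 16 hr at 37°C in complete medium; caspase-3/7 activity was read by Caspase-Glo luminescence. Normalized to DMSO and 100 uM tamoxifen; AC50 from Hill fits.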

[2] = Cellular Toxicity (caspase-3) Renal Proximal Tubule (AID 667);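 also: cells exposed to compound for 16 hours at 37 °C before detection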
Outline: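 Caspase 3/7 activation measured by luminescent aminoluciferin release in primary rat proximal tubule cells after 16 hr compound exposure at 37 °C. AC50 from Hill-fitted concentration-response, scaled between DMSO and 10 uM staurosporine.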

[3] = biological target: Cytochrome P450 3A4 (Homo sapiens) (UniProt P08684); test: qHTS Assay for Inhibitors and Substrates of Cytochrome P450 3A4 (AID 884); also: series mostly up to about 57 µM; nearly all actives have a fitted effect of over 50% in size
Outline: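 20 nM human CYP3A4 with 25 uM Luciferin-PPXE (at KM) in 200 mM KPO4, preincubated 10 min with compound; NADPH regeneration started a 60 min RT reaction. Luciferin detected by luminescence, normalized to 57 uM ketoconazole as full inhibition.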

[4] = Cell Viability - LYMP2-001 (AID 921); also: series mostly up to about 92 µM; nearly all actives have a fitted effect of over 70% in size
Outline: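 Cellular ATP loss read by luciferase luminescence after 24 h compound exposure at 37 C in complete medium. LYMP2-001 lymphoblastoid cells, 2500/well; qHTS concentration-response data fitted with Hill equation for AC50.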

[5] = MultiTox-Fluor Cytotoxicity Assay - LYMP1-001 - Live Cells (AID 947)
[6] = Cell Viability - LYMP1-002 - Assay at 16 hr (AID 948)
Outline: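 ATP luminescence (CellTiter-Glo) was measured after 16 hr compound exposure at 37 C of 2500 lymphoblastoid LYMP1-002 cells per well. Concentration-response curves were fitted with the Hill equation to give AC50.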

[7] = MultiTox-Fluor Cytotoxicity Assay - LYMP1-002 - Live Cells (AID 955)
Outline: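 Human lymphoblastoid LYMP1-002 cells, 2500/well in complete medium, rested 5 hr at 37 C, then exposed to compounds for 16 hr at 37 C. Live-cell protease cleavage of GF-AFC read by fluorescence (Ex/Em 405/510) after 60 min at room temperature; AC50 from Hill fits.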

[8] = MultiTox-Fluor Cytotoxicity Assay - LYMP1-003 - Dead Cells (AID 961); also: nearly all actives have a fitted effect of over 70% in size
Outline: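 LYMP1-003 human lymphoblastoid cells (2500/well) exposed to compound 16 h at 37 C in complete medium; dead-cell protease read with bis-AAF-R110 fluorescence (Ex/Em 485/520) after 60 min at room temperature. Normalized to DMSO and 15 uM tetraoctylammonium bromide; AC50 from Hill fit.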

[9] = MultiTox-Fluor Cytotoxicity Assay - LYMP1-003 - Live Cells (AID 962);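 also: cytotoxic hits lower the live-cell protease signal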
Outline: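 LYMP1-003 human lymphoblastoid cells (2500/well) in complete medium were preincubated 5 hr at 37 C, then exposed to compounds for 16 hr at 37 C. Live-cell protease cleavage of GF-AFC read by fluorescence (Ex/Em 405/510); AC50 from Hill fits.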

[10] = Cell Viability - LYMP1-003 - Assay at 24 hr (AID 963)
Outline: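 Human lymphoblastoid LYMP1-003 cells (2500/well) were rested 5 hr at 37 C, then exposed to compounds in complete medium for 24 hr at 37 C. Cellular ATP was quantified by CellTiter-Glo luminescence, and AC50 values came from Hill fits of concentration-response data.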

[11] = Cell Viability - LYMP1-003 - Assay at 40 hr (AID 964); also: series mostly up to about 92 µM; nearly all actives have a fitted effect of over 60% in size
Outline: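 Human lymphoblastoid LYMP1-003 cells, 2500/well in complete medium, rested 5 hr at 37 C, then exposed to compounds for 40 hr at 37 C. Viability read as intracellular ATP by CellTiter-Glo luminescence; AC50 from Hill fits of concentration-response data.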

[12] = Cell Viability - LYMP2-003 (AID 965);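 also: cells exposed to compounds for 24 h before reading; nearly all actives have a fitted effect of over 50% in size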
Outline: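 CellTiter-Glo luminescence quantified ATP loss after 24 h compound treatment of LYMP2-003 lymphoblastoid cells at 37 C. Titration series were fitted with the standard Hill equation to give AC50.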

[13] = Cell Viability - LYMP2-004 (AID 966); also: nearly all actives have a fitted effect of over 65% in size
Outline: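 Human lymphoblastoid cells (2500/well) in complete medium were treated with compounds for 24 hr at 37 C, then intracellular ATP was measured by CellTiter-Glo luminescence. AC50 values came from Hill-equation fits of concentration-response data.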

[14] = Cell Viability - LYMP2-005 (AID 967); also: series mostly up to about 92 µM
Outline: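 LYMP2-005 human lymphoblastoid cells (2500/well) were treated with compounds for 24 h at 37 C. Intracellular ATP was then measured by CellTiter-Glo luminescence after 30 min at room temperature. AC50 values came from Hill-equation fits of qHTS concentration-response data.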

[15] = Cell Viability - LYMP2-009 (AID 968); also: series mostly up to about 92 µM; nearly all actives have a fitted effect of over 55% in size
[16] = Cell Viability - LYMP2-011 (AID 969); also: nearly all actives have a fitted effect of over 60% in size
Outline: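 Human lymphoblastoid cells (2500/well) were plated in complete medium, preincubated 5 hr at 37 C, then exposed to compounds for 24 hr at 37 C. Intracellular ATP was read by CellTiter-Glo luminescence, and AC50 came from Hill-equation concentration-response fits.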

[17] = Cell Viability - LYMP2-013 (AID 970); also: series mostly up to about 92 µM; nearly all actives have a fitted effect of over 55% in size
Outline: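 Human lymphoblastoid cells, 2500/well, were preincubated 5 hr at 37 C, then treated with compounds for 24 hr at 37 C in complete medium. Intracellular ATP was read by CellTiter-Glo luminescence; AC50 from Hill-equation fits of concentration-response data.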

[18] = Cell Viability - LYMP2-015 (AID 971); also: nearly all actives have a fitted effect of over 55% in size
Outline: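 Human lymphoblastoid cells (2500/well) in complete medium were preincubated 5 hr at 37 C, then compound-treated 24 hr at 37 C. Intracellular ATP was read by CellTiter-Glo luminescence after 30 min at room temperature; AC50 came from Hill-equation concentration-response fits.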

[19] = Cell Viability - LYMP2-017 (AID 972); also: series mostly up to about 92 µM; nearly all actives have a fitted effect of over 55% in size
Outline: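 Human lymphoblastoid cells (2500/well) were seeded in complete medium, held 5 hr at 37 C, then exposed to compounds for 24 hr at 37 C. Intracellular ATP was read by CellTiter-Glo luminescence after 30 min at room temperature, with AC50 values from Hill-equation fits.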

[20] = Cell Viability - LYMP2-019 (AID 973); also: nearly all actives have a fitted effect of over 55% in size
Outline: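 Human lymphoblastoid cells were seeded at 2500 cells/well, preincubated 5 hr at 37 C, then exposed to compounds for 24 hr at 37 C in complete medium. Intracellular ATP was measured by CellTiter-Glo luminescence; AC50 from Hill fits.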

[21] = Cell Viability - LYMP2-021 (AID 974)
Outline: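 Human lymphoblastoid cells (2500/well) were preincubated 5 hr at 37 C, then exposed to compounds for 24 hr at 37 C in complete medium. Intracellular ATP was read by CellTiter-Glo luminescence; AC50 came from Hill-equation fits of concentration-response data.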

[22] = Cell Viability - LYMP2-023 (AID 975)
Outline: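 Human lymphoblastoid cells (2500/well) were preincubated 5 hr at 37 C, then exposed to compounds for 24 hr at 37 C in complete medium. Cellular ATP was read by CellTiter-Glo luminescence, and AC50 came from Hill-equation fits.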

Measured: Potency

Cytochrome P450 3A4 (Homo sapiens), sequence (P08684 whole entry, looked up): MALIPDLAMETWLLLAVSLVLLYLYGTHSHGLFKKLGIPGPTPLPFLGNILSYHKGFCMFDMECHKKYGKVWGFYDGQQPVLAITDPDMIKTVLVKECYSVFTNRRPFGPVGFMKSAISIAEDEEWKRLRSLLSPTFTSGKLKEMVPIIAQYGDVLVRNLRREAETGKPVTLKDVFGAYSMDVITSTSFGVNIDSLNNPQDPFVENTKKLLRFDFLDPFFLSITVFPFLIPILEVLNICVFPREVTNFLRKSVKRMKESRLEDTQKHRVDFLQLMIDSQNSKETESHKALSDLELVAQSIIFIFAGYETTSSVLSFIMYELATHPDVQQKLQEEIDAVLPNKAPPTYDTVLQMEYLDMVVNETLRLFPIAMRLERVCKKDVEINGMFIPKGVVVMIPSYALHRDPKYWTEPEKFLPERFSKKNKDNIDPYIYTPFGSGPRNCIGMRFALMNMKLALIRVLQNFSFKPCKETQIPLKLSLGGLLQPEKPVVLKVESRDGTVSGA

CC12CCC(CC1=O)C2(C)C (configuration not stated)
inactive: all assays above
